The assay can be described thus: viability profiling in RPMI8226 myeloma cells – cell-based, resazurin fluorescence, basal, 24 h, PK04 Diversity Set, profiling panel (AID 1180).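 Also: RPMI8826 multiple myeloma cell line at 5000 cells per well; test concentration not given here.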 The note with it: higher = more signal. A general note: The colour change of resazurin is a common sign of viable cells or microbes.
The molecule `CCOC(=O)C[C@H]1[C@H](OC(=O)Cc2ccc3c(c2)OCO3)[C@@H](NC(=O)c2ccc(-c3ccccc3)cc2)c2cc(OCCCO)ccc2N1C(=O)Cc1ccc(OC)cc1` had a z-score of 0.489. For `C=CCNC(=O)[C@H]1[C@@H]2C(=O)O[C@@H](c3ccccc3)[C@@H](c3ccccc3)N2[C@@H](c2ccc(O)cc2)[C@]12C(=O)N(C(=O)OCCOC)c1ccc(C#CCNC(N)=O)cc12` the value was -0.17; for `NCCCCCNC(=O)[C@@H]1C[C@@H]2C(=O)NCC(=O)N2[C@@H]1c1ccc(O)cc1`, -0.9; for `C[N+](C)(C)CCCC[C@@H]1NC(=O)[C@@H]2C[C@H](C(=O)NCCCCCN)[C@H](c3cccc(OCCO)c3)N2C1=O`, 0.0758.

Molecule `COc1cc(CO)cc(I)c1O[C@H]1C=C(C(=O)NCCO)C[C@@H](N(CCN2CCOCC2)C(=O)C2CCOC2)[C@@H]1O` (stereo not given in full) yielded a z-score of 0.923.

The molecule `[N-]=[N+]=NCc1ccccc1[C@@H]1OC(c2ccc(OCCCO)cc2)=N[C@]1(Cc1ccccc1N=[N+]=[N-])C(=O)N1CCOCC1` registered a z-score of -1.64.

In turn, `O=C1NCC(=O)N2[C@@H]1C[C@@H](C(=O)O)[C@H]2c1cccc(OCCO)c1` returned a z-score of -0.828. For `COc1ccc([Si](C)(C)[C@H]2[C@H](CCO)O[C@@]3(C(=O)N(Cc4ccc(N5C(=O)COc6ccccc65)cc4)c4ccccc43)[C@@H]2C)cc1` the value was -5.05; for `O=C1c2ccccc2[C@@]2(Cc3ccccc3N(CCN3CCOCC3)C2=O)[C@H](c2ccc(CO)cc2)N1Cc1ccccc1`, 0.386; for `COc1ccc([Si](C)(C)[C@@H]2[C@@H](CC(=O)N3Cc4ccccc4C[C@H]3CO)O[C@]3(C(=O)N(C)c4c(Br)cc(C)cc43)[C@H]2C)cc1`, -5.76.

Molecule `CCOC(=O)C[C@H]1[C@H](OC(=O)Cc2ccc3c(c2)OCO3)[C@@H](NC(=O)c2ccc3ccccc3c2)c2cc(OCCCO)ccc2N1C(=O)c1ccccc1` registered a z-score of -0.52. Under `CN1C(=O)C2C=CC(C(O)c3ccccc3)N(Nc3ccccc3)C2C1=O` (stereo not given) stands -1.52. For `CC(C)c1ccc(NN2C(C(O)C(c3ccccc3)c3ccccc3)C=CC3C(=O)N(c4ccccc4)C(=O)C32)cc1` (stereo not given) the value was -0.912; for `C=C(CCCC)C(=O)CC[C@H](OC(=O)c1cccnc1)c1ccccc1OCCO`, -2.29; for `CC(C)[C@@H](CO)NC(=O)[C@H]1[C@@H](c2ccccc2)N(c2ccccc2)O[C@@H]1C`, 0.566.

As for `CCOC(=O)[C@H]1CC=C2CC1C(=O)N1CCC[C@@H]1[C@@H]2O[Si](C)(C)C(C)(C)C` (stereo not given in full), the z-score amounted to 1.04.

In turn, `O=C(O)[C@@]1(CCS(=O)(=O)c2ccccc2)COC(c2ccc(OCCCO)cc2)=N1` gave a z-score of 0.0149.

In turn, `CCOC(=O)[C@H]1C/C=C/C[C@H](C(=O)OCC)C(=O)O[C@H]2[C@@H](OC)O[C@H](CO)[C@@H](OC(=O)Nc3ccc(C#N)cc3)[C@@H]2OC1=O` registered a z-score of -7.15. For `COCCOC(=O)N1C(=O)[C@@]2(c3cc(C#CC4=CCCCC4)ccc31)[C@H](C(=O)N1CCc3cc(OC)c(OC)cc3C1)[C@H]1C(=O)O[C@H](c3ccccc3)[C@H](c3ccccc3)N1[C@@H]2c1ccc(OCCO)cc1` the value was 0.492; for `C#CCN(CC=C(C)C)[C@H](CO)c1ccccc1`, -0.544. For `COc1ccc(C(O)C2C=CC3C(=O)N(c4ccccc4)C(=O)C3N2Nc2ccccc2F)cc1OCc1ccccc1` (stereo not given) the value was -1.55; for `COc1ccc(C(=O)Nc2ccc(CN3C(=O)[C@@]4(O[C@@H](CC(=O)N5CCC[C@H]5CO)[C@H]([Si](C)(C)c5ccc(OC)cc5)[C@H]4C)c4ccccc43)cc2)cc1`, -0.677; for `CCOC(=O)C=Cc1cc([N+](=O)[O-])ccc1O`, -0.688.

`CCOc1cc(C(O)C2C=CC3C(=O)N(c4ccccc4)C(=O)C3N2Nc2ccccc2)ccc1O` (stereo not given) gave a z-score of -0.0963. Under `CCOC(=O)C[C@H]1[C@H](OC(=O)c2cc3ccccc3oc2=O)[C@@H](NC(=O)Cc2ccc(OC)cc2)c2cc(OCCCO)ccc2N1C(=O)c1ccccc1` stands -1.22; under `O=C(NCc1ccc(F)cc1)[C@H]1C[C@H]2C(=O)N[C@@H](Cc3ccccc3)C(=O)N2[C@H]1c1ccc(O)cc1`, 0.512. In the case of `O=C(c1ccccc1)N1Cc2ccccc2[C@@H]2OC(c3ccc(OCCCO)cc3)=N[C@]2(Cc2ccccc2)C1=O`, the z-score was -2.49. For `COc1ccc(C(=O)Nc2ccc(CN3C(=O)[C@@]4(O[C@@H](CCO)[C@H]([Si](C)(C)c5ccc(OC)cc5)[C@H]4C)c4ccccc43)cc2)cc1` the value was -5.97; for `COc1ccc([Si](C)(C)[C@H]2[C@H](CCn3cc([C@H](O)c4ccccc4)nn3)O[C@@]3(C(=O)N(Cc4cccc(N5CCOC5=O)c4)c4ccccc43)[C@@H]2C)cc1`, -0.754; for `CCCC=C(CCC)[C@@H](NS(=O)(=O)c1cccs1)c1ccc(C(=O)OC)cc1`, -5.85.

Molecule `O=C(NCc1ccccc1)[C@@]1(Cc2ccccc2)N=C(c2ccc(OCCCO)cc2)O[C@H]1c1ccccc1` showed a z-score of -2.66.

`COC(=O)c1c(CC[C@@H](CO)NC(=O)N[C@@H](C)Cn2cc(C3(O)CCCCC3)nn2)oc(C(C)=O)c1C(=O)OC` showed a z-score of -0.8. For `O=C1O[C@H](c2ccccc2)[C@H](c2ccccc2)N2[C@H]1[C@@H](C(=O)O)[C@]1(C(=O)Nc3ccc(C#CCCO)cc31)[C@H]2c1ccc(O)cc1` the value was 1.14. For `CC(C)C[C@H]1NC(=O)[C@@]23C(=O)N[C@@H](Cc4ccccc4)C2[C@H](C)[C@@]2(C)O[C@H]2C3/C=C/C/C=C\CNC(=O)[C@H](Cc2ccccc2)NC1=O` (stereo not given in full) the value was 0.628; for `COc1ccc(C#Cc2ccc3c(c2)[C@]2(C(=O)N3)[C@H](c3ccccc3OCCO)N3[C@H](c4ccccc4)[C@H](c4ccccc4)OC(=O)[C@H]3[C@@H]2C(=O)O)cc1`, -6.75.

The record behind these values is PubChem BioAssay.
